Data: PubChem BioAssay (Tox21)
Results filed as inconclusive are left out. Calls of active or inactive are those of the source. Unless noted, the call rests on the fitted dose curve; in most records, active means well fitted curve in the direction sought with a large enough effect in the repeat runs; inconclusive means weak or mixed curves; inactive means no such curve, though single readings can be large; an effect the other way counts as inactive or inconclusive.

How the values were obtained:
[1] = qHTS assay for small molecule agonists of the p53 signaling pathway (AID 651631; calls by dose curve; further: nearly all actives have a fitted effect of over 15% in size)
Outline: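 HCT-116 cells carrying a stable p53 response element–beta-lactamase reporter were plated, rested 5 h at 37 °C, then exposed to compound in DMSO for 16 h at 37 °C; reporter activity was read as FRET substrate fluorescence after 2 h at room temperature.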

[2] = qHTS assay for small molecules that induce genotoxicity in human embryonic kidney cells expressing luciferase-tagged ATAD5 (AID 651632); further: nearly all actives have a fitted effect of over 15% in size
Outline: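 Luminescent reporter readout, HEK293T ATAD5-luc line: 16 hr drug exposure (37C, 5% CO2) followed by Amplite, 30 min RT.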

[3] = qHTS assay for small molecule agonists of the p53 signaling pathway - cell viability (AID 651633; calls by dose curve; further: series mostly up to about 83 µM; nearly all actives have a fitted effect of over 30% in size)
Outline: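 p53RE-bla cells were treated with compound for 16 hours at 37 C. Cytotoxicity was then measured as CellTiter-Glo luminescence after 30 min at room temperature.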

[4] = qHTS assay for small molecule disruptors of the mitochondrial membrane potential - cell viability (AID 720634; calls by dose curve;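 further: human HepG2 liver cancer cells; series mostly up to about 83 µM; nearly all actives have a fitted effect of over 20% in size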)
Outline: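 HepG2, 1 hr compound, 37 C. ATP luminescence via CellTiter-Glo, 30 min RT, same well as m-MPI.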

[5] = qHTS assay to test for compound auto fluorescence at 590 nm (red) in HepG2 cells (AID 720674)
Outline: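 HepG2 cells, 2,000 per well in MEM with 10% FBS, attached overnight at 37 C, then got 23 nL compound or DMSO. After 1 hr at 37 C, 5% CO2, red fluorescence was read at 540/590 nm against Rose Bengal sodium as reference.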

[6] = qHTS assay to test for compound auto fluorescence at 535 nm (green) in HepG2 cells (AID 720675)
[7] = qHTS assay to test for compound auto fluorescence at 590 nm (red) in HEK293 cells (AID 720679)
Outline: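 Red autofluorescence, HEK293 cells: 2,000 cells/well; attach 4-5 hr 37C; add 23 nL cpd or DMSO; incubate o/n 37C 5% CO2; read Ex540/Em590; Rose Bengal sodium reference.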

[8] = qHTS assay to test for compound auto fluorescence at 535 nm (green) in HEK293 cells (AID 720680)
[9] = qHTS assay to test for compound auto fluorescence at 460 nm (blue) in HEK293 cell free culture (AID 720681)
Outline: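 Compounds were added to cell-free DMEM with 10% FBS and fluorescence read directly. The blue channel used 405 nm excitation and 460 nm emission, with triamterene as the reference fluorophore.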

[10] = qHTS assay to test for compound auto fluorescence at 535 nm (green) in HEK293 cell free culture (AID 720682)
Outline: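 Read-out: 485/535 nm fluorescence intensity, calibrated against fluorescein. Medium only (DMEM + 10% FBS, no cells); test compound or DMSO vehicle added by pintool before plate reading.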

[11] = qHTS assay to test for compound auto fluorescence at 590 nm (red) in HEK293 cell free culture (AID 720683)
Outline: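 Cell-free wells of DMEM with 10% FBS received compound, and intrinsic fluorescence was read at excitation/emission 540/590 nm. Values expressed as equivalence to Rose Bengal sodium.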

[12] = qHTS assay to test for compound auto fluorescence at 590 nm (red) in HepG2 cell free culture (AID 720684)
Outline: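 Compounds are added to culture medium (MEM, 10% FBS) lacking cells, then fluorescence is read at excitation 540 nm, emission 590 nm, with Rose Bengal sodium as the equivalency standard.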

[13] = qHTS assay to test for compound auto fluorescence at 460 nm (blue) in HepG2 cell free culture (AID 720685)
Outline: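 Compound (23 nL) or DMSO pinned into cell-free MEM with 10% FBS; blue fluorescence read at 405/460 nm excitation/emission, expressed as auto-fluorescence equivalency to triamterene.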

[14] = qHTS assay to test for compound auto fluorescence at 535 nm (green) in HepG2 cell free culture (AID 720686)
[15] = qHTS assay to test for compound auto fluorescence at 460 nm (blue) in HepG2 cells (AID 720687)
Outline: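 HepG2 cells in MEM with 10% FBS, attached overnight at 37 C, were exposed to compound or DMSO for 1 hr at 37 C, 5% CO2. Blue fluorescence was read at 405/460 nm, with triamterene as reference fluorophore.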

[16] = qHTS assay to test for compound auto fluorescence at 460 nm (blue) in HEK293 cells (AID 720678)
Outline: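 Intrinsic compound fluorescence is recorded in live HEK293 cultures after overnight incubation at 37C, 5% CO2, using excitation 405 nm and emission 460 nm. Values are referenced to triamterene.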

[17] = biological target: Glucocorticoid receptor (Homo sapiens) (UniProt P04150); assay: qHTS assay to identify small molecule agonists of the glucocorticoid receptor (GR) signaling pathway (AID 720691; active means well fitted activation curve with a large enough effect in the signal ratio in the repeat runs, not every such curve was filed as active; the % refers to the signal ratio)
Glucocorticoid receptor (Homo sapiens), sequence (P04150 whole entry, looked up): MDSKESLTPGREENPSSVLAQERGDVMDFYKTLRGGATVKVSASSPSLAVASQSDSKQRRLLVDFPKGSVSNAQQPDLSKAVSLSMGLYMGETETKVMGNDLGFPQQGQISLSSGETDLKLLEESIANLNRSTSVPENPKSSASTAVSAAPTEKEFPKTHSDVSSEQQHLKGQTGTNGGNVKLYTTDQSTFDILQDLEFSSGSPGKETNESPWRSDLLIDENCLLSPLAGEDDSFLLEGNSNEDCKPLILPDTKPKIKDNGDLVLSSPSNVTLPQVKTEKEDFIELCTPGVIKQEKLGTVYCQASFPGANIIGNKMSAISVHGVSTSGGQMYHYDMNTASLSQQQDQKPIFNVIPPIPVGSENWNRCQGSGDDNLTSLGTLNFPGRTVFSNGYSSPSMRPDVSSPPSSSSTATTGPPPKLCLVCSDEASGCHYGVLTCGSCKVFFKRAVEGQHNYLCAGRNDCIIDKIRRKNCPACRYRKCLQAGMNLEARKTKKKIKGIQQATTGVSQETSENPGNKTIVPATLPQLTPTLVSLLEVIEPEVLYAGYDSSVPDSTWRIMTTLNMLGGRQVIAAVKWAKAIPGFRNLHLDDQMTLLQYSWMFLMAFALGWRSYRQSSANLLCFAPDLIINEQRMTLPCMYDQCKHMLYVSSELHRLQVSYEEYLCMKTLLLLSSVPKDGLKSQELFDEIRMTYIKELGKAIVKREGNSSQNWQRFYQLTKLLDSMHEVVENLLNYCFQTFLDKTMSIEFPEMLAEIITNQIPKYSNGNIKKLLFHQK
Outline: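 qHTS in GR-bla HeLa cells: 4 h settling at 37 C/5% CO2, 18 h compound incubation at 37 C, 2 h LiveBLAzer B/G FRET substrate at room temperature, fluorescence intensity measured.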

[18] = biological target: Glucocorticoid receptor (Homo sapiens) (UniProt P04150); assay: qHTS assay to identify small molecule antagonists of the glucocorticoid receptor (GR) signaling pathway (AID 720692; active means well fitted inhibition curve with a large enough effect in the signal ratio in the repeat runs, not every such curve was filed as active; the % refers to the signal ratio)
Outline: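 Inhibition of glucocorticoid signalling is measured in HeLa cells with a GRE-controlled beta-lactamase reporter; cells are co-treated with compound and 5 nM dexamethasone (final) for 18 h before FRET substrate readout.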

[19] = qHTS assay for small molecule disruptors of the mitochondrial membrane potential (AID 720635)
Outline: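 HepG2 cells exposed to compound 1 hr at 37C, then Mito-MPS dye 30 min. Ratio read of aggregate (540/590 nm) versus monomer (490/535 nm) fluorescence.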

Measured: Potency

CCN(CC#N)c1cccc(C)c1
inactive: [1] | [2] | [3] | [4] | [5] | [6] | [7] | [8] | [9] | [10] | [11] | [12] | [13] | [14] | [15]

[K+]
inactive: [1] | [2] | [3] | [4] | [5] | [16] | [7] | [8] | [9] | [10] | [11] | [12] | [13] | [14] | [15] | [17] | [18]

CC1=CC(=O)[C@H]2C[C@@H]1C2(C)C
inactive: [1] | [2] | [3] | [4] | [5] | [6] | [16] | [7] | [8] | [9] | [11] | [12] | [13] | [14] | [15] | [17] | [18]

CC(=O)N[C@H]1[C@H]([C@H](O)[C@H](O)CO)OC(C(=O)O)=C[C@@H]1N=C(N)N
inactive: [1] | [2] | [3] | [4] | [5] | [6] | [7] | [8] | [9] | [10] | [11] | [12] | [13] | [14] | [15] | [17] | [18]

CCCCCCCCCCCCCCC(=O)O
inactive: [1] | [2] | [3] | [4] | [19] | [5] | [16] | [7] | [8] | [9] | [10] | [11] | [12] | [13] | [14] | [15]

CCCCCC(C)N (stereo not drawn)
inactive: [1] | [2] | [3] | [4] | [19] | [5] | [6] | [16] | [7] | [8] | [10] | [11] | [13] | [15] | [17] | [18]
